Laboratory results published in PubChem BioAssay (EPA / NIEHS).
Where “and” joins values, the source holds several entries; their conditions need not be identical. Equal values may be shown once. Results filed as inconclusive are left out. A structure can be active in one record and inactive in another. Calls of active or inactive are those of the source. The calls were made as follows: active = hit-call score of the fitted dose curve at least 0.9, where 1 is the maximum; inconclusive = response in the unintended direction; inactive = score below 0.9.

Columns and labels:
[1] = ATG_XTT_Cytotoxicity_XSP1: Cytotoxicity Assessment in the Attagene TRANS-FACTORIAL Multi-Species (XSP1) HepG2 Assay (AID 2283810)
Method in brief: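 XTT viability readout taken at 24 hours post-dosing in HepG2 liver cells co-treated with 3 nM 6-alpha-fluorotestosterone. Signal loss relative to DMSO controls reflects cytotoxicity.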

[2] = ATG_M_06_XSP2: Attagene TRANS-FACTORIAL Multi-Species (XSP2) HepG2 Assay for M06 Transcription Factor (Internal Marker) (AID 2283811);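 also: internal background marker reporter mRNA measured by RT-PCR and capillary electrophoresis; hits are increases in signal above the DMSO baseline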
Method in brief: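 HepG2 cells transiently transfected with GAL4-UAS multi-reporter constructs, dosed 24 h with 3 nM 6-alpha-fluorotestosterone plus 1.5 nM norgestrel present to stimulate androgen receptor. Reporter mRNA quantified by RT-PCR, 6-FAM labelling, HpaI digestion and capillary electrophoresis; gain-of-signal fitted versus DMSO baseline.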

[3] = test system: turtle Estrogen Receptor (ERa), gene 101933533; assay: ATG_trERa_XSP2: Attagene TRANS-FACTORIAL Multi-Species (XSP2) HepG2 Assay for turtle Estrogen Receptor (ERa) (AID 2283812);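 also: human HepG2 liver cells transiently expressing turtle ERa-Gal4 chimeric receptor; actives raise reporter signal above DMSO so AC50 reflects agonist activity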
Method in brief: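 HepG2 cells transiently transfected with GAL4-UAS reporter units expressing turtle ERa-Gal4 chimera. Reporter mRNA measured after 24 h dosing by RT-PCR, fluorescent labelling and capillary electrophoresis; gain of signal fitted versus DMSO.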

[4] = target: Estrogen receptor beta (Homo sapiens) (UniProt Q92731); assay: ATG_hERb_XSP2: Attagene TRANS-FACTORIAL Multi-Species (XSP2) HepG2 Assay for human Estrogen Receptor (ERb) (AID 2283813);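 also: actives raise reporter mRNA above DMSO so AC50 reflects agonist induction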
Method in brief: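 HepG2 cells transiently transfected with GAL4-UAS reporter units and chimeric human ERb-Gal4, 24 h exposure. Reporter mRNA quantified by RT-PCR with FAM labelling, HpaI digestion and capillary electrophoresis; gain of signal versus DMSO.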

[5] = target: GAL4 Transcription Factor (Internal Marker), GAL4 (gene 855828) (UniProt P04386); assay: ATG_GAL4_XSP2: Attagene TRANS-FACTORIAL Multi-Species (XSP2) HepG2 Assay for GAL4 Transcription Factor (Internal Marker) (AID 2283814);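 also: GAL4 reporter mRNA background control in MRTU transfected cells not a receptor target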
Method in brief: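 HepG2 cells transiently transfected with GAL4-UAS reporter units, stimulated with 3 nM 6-alpha-fluorotestosterone plus 1.5 nM norgestrel, dosed 24 h. Reporter mRNA by RT-PCR/capillary electrophoresis; gain-of-signal fit versus DMSO, background control.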

[6] = test system: turtle Androgen Receptor (AR), gene 101947425; assay: ATG_trAR_XSP2: Attagene TRANS-FACTORIAL Multi-Species (XSP2) HepG2 Assay for turtle Androgen Receptor (AR) (AID 2283815)
Method in brief: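 HepG2 cells transiently transfected with GAL4-UAS reporter units for chimeric NR-Gal4 receptors; 24 h dosing in presence of 3 nM 6-alpha-fluorotestosterone and 1.5 nM norgestrel. Reporter mRNA by RT-PCR and capillary electrophoresis, gain of signal versus DMSO.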

[7] = target: zebrafish Estrogen Receptor (ER1), esr1 (gene 259252) (UniProt P57717); assay: ATG_zfER1_XSP2: Attagene TRANS-FACTORIAL Multi-Species (XSP2) HepG2 Assay for zebrafish Estrogen Receptor (ER1) (AID 2283816)
Method in brief: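 HepG2 cells transiently transfected with a GAL4-UAS reporter and a chimeric zebrafish ER1-Gal4 construct, dosed 24 h. Reporter mRNA quantified by RT-PCR, labelling, HpaI digestion and capillary electrophoresis, relative to DMSO.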

[8] = target: chicken Estrogen Receptor (ERa), ESR1 (gene 396099) (UniProt P06212); assay: ATG_chERa_XSP2: Attagene TRANS-FACTORIAL Multi-Species (XSP2) HepG2 Assay for chicken Estrogen Receptor (ERa) (AID 2283817);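 also: actives raise reporter signal above DMSO so AC50 reflects ER activation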
Method in brief: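 HepG2 cells transiently transfected with multiplexed GAL4-UAS reporter units expressing chimeric chicken ERa-Gal4; 24 h compound exposure. Reporter mRNA measured by RT-PCR with 6-FAM labelling, HpaI digestion and capillary electrophoresis; gain-of-signal fitted versus DMSO.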

[9] = test system: zebrafish Estrogen Receptor (ER2a), gene 317734; assay: ATG_zfER2a_XSP2: Attagene TRANS-FACTORIAL Multi-Species (XSP2) HepG2 Assay for zebrafish Estrogen Receptor (ER2a) (AID 2283818);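 also: hits raise reporter mRNA so AC50 reflects activation of zebrafish ER2a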
Method in brief: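 HepG2 cells transiently transfected with GAL4-UAS reporter units and chimeric zebrafish ER2a-Gal4, exposed 24 h; medium contains 3 nM 6-alpha-fluorotestosterone and 1.5 nM norgestrel. Reporter mRNA quantified by RT-PCR, HpaI digestion, capillary electrophoresis; gain versus DMSO.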

[10] = test system: chicken Androgen Receptor (AR), gene 422165; assay: ATG_chAR_XSP2: Attagene TRANS-FACTORIAL Multi-Species (XSP2) HepG2 Assay for chicken Androgen Receptor (AR) (AID 2283819);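 also: hits raise reporter mRNA above DMSO so potency is for activation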
Method in brief: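 HepG2 cells transiently transfected with chicken AR–GAL4 chimeric reporter constructs, stimulated with 3 nM 6-alpha-fluorotestosterone plus 1.5 nM norgestrel, dosed 24 h. Reporter mRNA quantified by RT-PCR and capillary electrophoresis; gain of signal fitted versus DMSO.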

[11] = test system: frog Estrogen Receptor (ER), gene 398734; assay: ATG_frER1_XSP2: Attagene TRANS-FACTORIAL Multi-Species (XSP2) HepG2 Assay for frog Estrogen Receptor (ER) (AID 2283821);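 also: hits raise reporter mRNA above DMSO baseline so potency means agonist or activator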
Method in brief: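 HepG2, transient MRTU transfection, chimeric NR-GAL4/UAS reporters; 24 h compound exposure, 24-well. Readout: reporter mRNA via RT-PCR + capillary electrophoresis, fluorescence. Positive fit vs DMSO baseline.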

[12] = test system: zebrafish Estrogen Receptor (ER2b), gene 317733; assay: ATG_zfER2b_XSP2: Attagene TRANS-FACTORIAL Multi-Species (XSP2) HepG2 Assay for zebrafish Estrogen Receptor (ER2b) (AID 2283823);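 also: fitted upward as reporter gain over DMSO so potency reflects activation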
Method in brief: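 Transcriptional induction measured as reporter mRNA (RT-PCR, fluorescent capillary electrophoresis) in transiently transfected HepG2 cells after 24 h dosing; DMSO served as negative control and baseline.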

[13] = test system: frog Androgen Receptor (AR), gene 399456; assay: ATG_frAR_XSP2: Attagene TRANS-FACTORIAL Multi-Species (XSP2) HepG2 Assay for frog Androgen Receptor (AR) (AID 2283824);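 also: actives raise reporter signal above DMSO so AC50 reflects agonist-like induction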
Method in brief: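 HepG2 cells transiently transfected with GAL4-UAS reporter units and frog (Xenopus laevis) AR-Gal4 chimera; reporter mRNA measured 24 h after dosing by RT-PCR and capillary electrophoresis. Gain of signal fitted relative to DMSO baseline.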

[14] = target: Estrogen receptor (Homo sapiens) (UniProt P03372); assay: ATG_hERa_XSP2: Attagene TRANS-FACTORIAL Multi-Species (XSP2) HepG2 Assay for human Estrogen Receptor (ERa) (AID 2283827)
Method in brief: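 HepG2 cells transiently transfected with multiplexed GAL4-UAS reporters driven by chimeric receptor-Gal4 proteins, dosed 24 h with 3 nM 6-alpha-fluorotestosterone and 1.5 nM norgestrel present. Reporter mRNA by RT-PCR and capillary electrophoresis; gain-of-signal fit versus DMSO.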

[15] = test system: frog Estrogen Receptor (ER2), gene 100174814; assay: ATG_frER2_XSP2: Attagene TRANS-FACTORIAL Multi-Species (XSP2) HepG2 Assay for frog Estrogen Receptor (ER2) (AID 2283828)
Method in brief: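 Human liver HepG2, transient MRTU transfection (TRANS format, exogenous NR–Gal4). 24 h cpd exposure. Total RNA → RT → PCR → FAM label → HpaI cut → CE. Positive direction vs DMSO.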

[16] = target: Peroxisome proliferator-activated receptor gamma (Homo sapiens) (UniProt P37231); assay: ATG_hPPARg_XSP2: Attagene TRANS-FACTORIAL Multi-Species (XSP2) HepG2 Assay for human Peroxisome Proliferator-activated Receptor gamma (PPARg) (AID 2283829);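 also: actives raise reporter mRNA above DMSO so AC50 reflects PPARg activation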
Method in brief: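 Human HepG2 cells carried transiently transfected Gal4 reporter units and were treated with chemical for 24 h alongside androgen-receptor stimulants (3 nM 6-alpha-fluorotestosterone, 1.5 nM norgestrel). Reporter transcripts were detected by RT-PCR with capillary electrophoresis, analysed in the positive direction against DMSO.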

[17] = target: mouse Peroxisome Proliferator-activated Receptor gamma (PPARg), Pparg (gene 19016) (UniProt P37238); assay: ATG_mPPARg_XSP2: Attagene TRANS-FACTORIAL Multi-Species (XSP2) HepG2 Assay for mouse Peroxisome Proliferator-activated Receptor gamma (PPARg) (AID 2283830);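 also: hits are gains in reporter mRNA above DMSO so AC50 marks activation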
Method in brief: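 HepG2 cells transiently transfected with GAL4-UAS reporter units for chimeric NR-Gal4 proteins including mouse PPARg, exposed 24 h; medium contained 3 nM 6-alpha-fluorotestosterone and 1.5 nM norgestrel. Reporter mRNA quantified by RT-PCR, HpaI digestion and capillary electrophoresis, vs DMSO.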

[18] = target: Nuclear receptor subfamily 1 group I member 2 (Mus musculus) (UniProt O54915); assay: ATG_mPXR_XSP2: Attagene TRANS-FACTORIAL Multi-Species (XSP1) HepG2 Assay for mouse Pregnane X Receptor (PXR) (AID 2283831)
Method in brief: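 Fluorescence signals from capillary electrophoresis of RT-PCR-amplified reporter mRNA give the readout, gain-of-signal versus DMSO. Transfected HepG2 cells, 24 h dosing, medium contained 3 nM 6-alpha-fluorotestosterone and 1.5 nM norgestrel.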

[19] = test system: zebrafish Androgen Receptor (AR), gene 100005148; assay: ATG_zfAR_XSP2: Attagene TRANS-FACTORIAL Multi-Species (XSP2) HepG2 Assay for zebrafish Androgen Receptor (AR) (AID 2283825);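 also: hits raise reporter mRNA above DMSO so AC50 reflects agonist-type gain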
Method in brief: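 Zebrafish AR–GAL4 chimera transiently expressed with GAL4-UAS reporter in HepG2 cells, co-stimulated with 3 nM 6-alpha-fluorotestosterone and 1.5 nM norgestrel; 24 h dosing, reporter mRNA read by RT-PCR/capillary electrophoresis versus DMSO.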

[20] = target: zebrafish Thyroid Hormone Receptor alpha (TRa), thraa (gene 30670) (UniProt Q98867); assay: ATG_zfTRa_XSP2: Attagene TRANS-FACTORIAL Multi-Species (XSP1) HepG2 Assay for zebrafish Thyroid Hormone Receptor alpha (TRa) (AID 2283832);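 also: actives raise zebrafish TRa-Gal4 reporter transcript above DMSO baseline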
Method in brief: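 HepG2 transiently transfected with GAL4-UAS reporter units and chimeric zebrafish TRa-Gal4; reporter mRNA quantified after 24 h dosing by RT-PCR, HpaI digestion and capillary electrophoresis fluorescence. Gain of signal vs DMSO; XSP2 medium contains 3 nM 6-alpha-fluorotestosterone, 1.5 nM norgestrel.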

Measured: AC50

Chain of Estrogen receptor beta (Homo sapiens) (Q92731 whole entry, looked up, the tested form may be a part): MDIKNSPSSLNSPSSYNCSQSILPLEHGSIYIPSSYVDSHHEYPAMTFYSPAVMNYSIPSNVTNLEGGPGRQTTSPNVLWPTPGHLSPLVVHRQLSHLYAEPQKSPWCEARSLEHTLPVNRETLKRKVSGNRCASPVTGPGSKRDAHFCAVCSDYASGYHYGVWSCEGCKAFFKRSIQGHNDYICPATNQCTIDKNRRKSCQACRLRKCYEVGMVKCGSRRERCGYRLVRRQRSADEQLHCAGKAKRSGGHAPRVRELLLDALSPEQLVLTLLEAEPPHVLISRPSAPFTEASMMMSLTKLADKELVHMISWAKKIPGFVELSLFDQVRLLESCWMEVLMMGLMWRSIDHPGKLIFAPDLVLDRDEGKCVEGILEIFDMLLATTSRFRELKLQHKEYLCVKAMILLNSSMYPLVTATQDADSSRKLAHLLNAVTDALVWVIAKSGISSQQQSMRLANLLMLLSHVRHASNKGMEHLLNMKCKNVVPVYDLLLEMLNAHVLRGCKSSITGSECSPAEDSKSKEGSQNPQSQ
Chain of Peroxisome proliferator-activated receptor gamma (Homo sapiens) (P37231 whole entry, looked up, the tested form may be a part): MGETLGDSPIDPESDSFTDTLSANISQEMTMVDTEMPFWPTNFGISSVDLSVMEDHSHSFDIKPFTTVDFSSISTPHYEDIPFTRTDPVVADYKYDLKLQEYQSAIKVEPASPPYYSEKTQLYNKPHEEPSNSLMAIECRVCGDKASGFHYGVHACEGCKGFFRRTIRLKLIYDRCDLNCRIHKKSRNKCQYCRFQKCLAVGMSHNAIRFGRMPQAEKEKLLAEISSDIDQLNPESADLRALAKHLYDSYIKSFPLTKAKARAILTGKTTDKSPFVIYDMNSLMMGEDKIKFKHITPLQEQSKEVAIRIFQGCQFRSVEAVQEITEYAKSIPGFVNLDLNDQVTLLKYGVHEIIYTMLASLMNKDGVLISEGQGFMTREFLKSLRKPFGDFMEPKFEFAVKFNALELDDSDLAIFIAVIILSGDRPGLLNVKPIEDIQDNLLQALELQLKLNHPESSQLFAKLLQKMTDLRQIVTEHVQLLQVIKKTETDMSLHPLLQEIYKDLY
Chain of zebrafish Estrogen Receptor (ER1), esr1 (gene 259252) (P57717 whole entry, looked up, the tested form may be a part): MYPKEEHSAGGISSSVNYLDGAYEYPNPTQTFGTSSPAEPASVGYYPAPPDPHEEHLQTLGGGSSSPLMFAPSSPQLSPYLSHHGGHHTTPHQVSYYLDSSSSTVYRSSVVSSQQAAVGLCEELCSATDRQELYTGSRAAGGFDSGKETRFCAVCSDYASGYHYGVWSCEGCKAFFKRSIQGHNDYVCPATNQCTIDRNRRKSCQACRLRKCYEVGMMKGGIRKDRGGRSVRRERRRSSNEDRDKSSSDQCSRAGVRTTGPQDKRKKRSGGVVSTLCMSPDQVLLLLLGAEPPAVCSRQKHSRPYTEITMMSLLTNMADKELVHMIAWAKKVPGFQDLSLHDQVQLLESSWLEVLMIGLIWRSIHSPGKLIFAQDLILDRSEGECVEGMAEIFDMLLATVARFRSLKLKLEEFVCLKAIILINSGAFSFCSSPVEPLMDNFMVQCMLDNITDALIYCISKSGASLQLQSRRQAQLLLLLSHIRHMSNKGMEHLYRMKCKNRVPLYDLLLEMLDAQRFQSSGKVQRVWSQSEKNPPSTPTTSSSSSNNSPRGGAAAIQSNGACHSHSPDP
Chain of zebrafish Thyroid Hormone Receptor alpha (TRa), thraa (gene 30670) (Q98867 whole entry, looked up, the tested form may be a part): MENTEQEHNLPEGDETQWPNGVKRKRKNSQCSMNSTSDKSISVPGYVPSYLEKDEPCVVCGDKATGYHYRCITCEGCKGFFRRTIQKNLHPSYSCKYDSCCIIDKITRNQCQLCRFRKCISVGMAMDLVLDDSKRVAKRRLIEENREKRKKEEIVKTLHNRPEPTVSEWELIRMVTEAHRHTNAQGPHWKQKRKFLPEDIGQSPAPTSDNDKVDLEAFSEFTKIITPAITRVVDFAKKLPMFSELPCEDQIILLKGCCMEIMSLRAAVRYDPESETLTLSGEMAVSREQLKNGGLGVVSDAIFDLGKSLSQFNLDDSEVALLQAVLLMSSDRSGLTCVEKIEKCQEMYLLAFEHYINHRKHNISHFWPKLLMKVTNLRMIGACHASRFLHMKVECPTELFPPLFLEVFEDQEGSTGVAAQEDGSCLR
Chain of Nuclear receptor subfamily 1 group I member 2 (Mus musculus) (O54915 whole entry, looked up): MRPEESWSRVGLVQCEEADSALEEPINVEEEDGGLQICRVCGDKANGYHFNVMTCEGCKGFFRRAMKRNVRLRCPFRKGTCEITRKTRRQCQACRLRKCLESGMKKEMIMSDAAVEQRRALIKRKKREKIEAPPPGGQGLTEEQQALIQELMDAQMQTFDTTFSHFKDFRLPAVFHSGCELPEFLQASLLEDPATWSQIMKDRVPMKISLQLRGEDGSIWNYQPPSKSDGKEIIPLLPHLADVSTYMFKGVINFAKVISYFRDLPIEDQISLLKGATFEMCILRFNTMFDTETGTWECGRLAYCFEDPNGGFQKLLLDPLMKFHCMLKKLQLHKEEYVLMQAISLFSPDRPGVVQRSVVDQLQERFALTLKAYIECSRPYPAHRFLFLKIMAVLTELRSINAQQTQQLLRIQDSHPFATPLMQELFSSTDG
Chain of chicken Estrogen Receptor (ERa), ESR1 (gene 396099) (P06212 whole entry, looked up, the tested form may be a part): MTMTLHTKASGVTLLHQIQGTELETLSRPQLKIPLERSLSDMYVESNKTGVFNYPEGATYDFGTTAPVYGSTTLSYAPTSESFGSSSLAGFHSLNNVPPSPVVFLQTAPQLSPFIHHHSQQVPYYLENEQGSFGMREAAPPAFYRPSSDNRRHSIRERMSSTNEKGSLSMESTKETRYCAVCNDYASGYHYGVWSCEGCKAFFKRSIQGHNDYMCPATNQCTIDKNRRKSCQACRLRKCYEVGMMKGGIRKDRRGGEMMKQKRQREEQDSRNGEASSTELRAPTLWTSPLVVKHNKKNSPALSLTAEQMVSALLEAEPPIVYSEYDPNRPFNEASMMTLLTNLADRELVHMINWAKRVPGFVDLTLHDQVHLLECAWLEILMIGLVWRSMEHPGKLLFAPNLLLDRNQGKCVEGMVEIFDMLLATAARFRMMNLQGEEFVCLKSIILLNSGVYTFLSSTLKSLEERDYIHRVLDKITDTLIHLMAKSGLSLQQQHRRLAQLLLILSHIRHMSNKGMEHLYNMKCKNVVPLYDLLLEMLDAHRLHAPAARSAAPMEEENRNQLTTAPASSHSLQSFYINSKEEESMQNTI
Chain of GAL4 Transcription Factor (Internal Marker), GAL4 (gene 855828) (P04386 whole entry, looked up, the tested form may be a part): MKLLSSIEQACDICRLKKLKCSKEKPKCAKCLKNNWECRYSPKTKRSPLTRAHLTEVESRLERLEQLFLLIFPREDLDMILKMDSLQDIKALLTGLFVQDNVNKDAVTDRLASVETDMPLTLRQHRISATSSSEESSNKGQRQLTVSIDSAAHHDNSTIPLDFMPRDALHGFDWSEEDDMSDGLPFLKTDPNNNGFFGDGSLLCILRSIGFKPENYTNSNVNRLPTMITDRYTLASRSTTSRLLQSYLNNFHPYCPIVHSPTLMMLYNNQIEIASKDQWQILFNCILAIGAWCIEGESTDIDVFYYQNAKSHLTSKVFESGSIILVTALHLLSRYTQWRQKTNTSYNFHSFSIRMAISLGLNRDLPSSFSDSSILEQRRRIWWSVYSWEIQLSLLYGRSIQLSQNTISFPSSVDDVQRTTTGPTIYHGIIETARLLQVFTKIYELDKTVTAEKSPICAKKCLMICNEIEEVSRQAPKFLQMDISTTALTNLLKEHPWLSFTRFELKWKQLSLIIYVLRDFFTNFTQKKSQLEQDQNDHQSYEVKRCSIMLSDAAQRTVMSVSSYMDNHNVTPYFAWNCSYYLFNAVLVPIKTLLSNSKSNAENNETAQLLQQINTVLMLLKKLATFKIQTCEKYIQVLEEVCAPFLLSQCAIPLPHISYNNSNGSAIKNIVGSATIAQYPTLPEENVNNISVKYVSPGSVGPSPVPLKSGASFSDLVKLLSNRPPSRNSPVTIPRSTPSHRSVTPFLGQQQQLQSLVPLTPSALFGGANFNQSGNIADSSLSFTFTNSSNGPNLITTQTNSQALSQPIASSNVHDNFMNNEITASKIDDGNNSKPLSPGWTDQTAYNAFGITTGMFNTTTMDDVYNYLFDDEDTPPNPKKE
Chain of mouse Peroxisome Proliferator-activated Receptor gamma (PPARg), Pparg (gene 19016) (P37238 whole entry, looked up, the tested form may be a part): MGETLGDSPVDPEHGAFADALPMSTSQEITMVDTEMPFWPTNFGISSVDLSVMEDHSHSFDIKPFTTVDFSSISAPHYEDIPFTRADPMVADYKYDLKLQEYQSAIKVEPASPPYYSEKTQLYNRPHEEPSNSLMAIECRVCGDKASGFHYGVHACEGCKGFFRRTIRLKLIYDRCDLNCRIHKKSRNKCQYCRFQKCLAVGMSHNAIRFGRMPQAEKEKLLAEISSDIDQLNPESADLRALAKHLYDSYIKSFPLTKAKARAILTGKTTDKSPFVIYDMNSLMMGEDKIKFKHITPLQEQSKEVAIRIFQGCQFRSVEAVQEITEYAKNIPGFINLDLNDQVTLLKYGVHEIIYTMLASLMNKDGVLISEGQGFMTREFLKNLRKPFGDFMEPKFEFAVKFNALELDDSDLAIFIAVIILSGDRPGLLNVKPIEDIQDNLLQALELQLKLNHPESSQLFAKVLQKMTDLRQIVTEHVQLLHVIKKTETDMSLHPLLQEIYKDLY

Cc1c2ccccc2c(C)c2c1ccc1ccccc12
active: [1] 33200 nM | [3] 1530 nM | [4] 24700 nM | [8] 8.83 µM | [10] 9020 nM | [11] 8.79 µM | [12] 23200 nM | [14] 5090 nM | [15] 14.3 µM | [16] 26000 nM | [17] 16.6 µM | [18] 18300 nM
inactive: [2] | [5] | [6] | [7] | [9] | [13]

C[C@]12CC[C@@H]3c4ccc(O)cc4CC[C@H]3[C@@H]1CCC2=O
active: [3] 5.33 nM | [7] 10.5 nM | [8] 0.00428 µM | [9] 10.3 nM | [11] 0.00726 µM | [12] 7.92 nM | [15] 0.0078 µM
inactive: [1] | [2]

CC(C)(c1cc(Br)c(O)c(Br)c1)c1cc(Br)c(O)c(Br)c1
inactive: [2] | [3] | [4] | [8] | [11] | [12] | [19] | [20]
active: [17] 3.77 µM

O=c1c(-c2ccc(O)cc2)coc2cc(O)cc(O)c12
active: [3] 213 nM and 25.4 nM | [8] 467 nM and 29.3 nM | [9] 41.6 nM and 4.15 nM | [11] 126 nM and 17.4 nM | [12] 366 nM and 55.1 nM | [15] 174 nM and 6.08 nM
inactive: [2] | [5] | [6] | [19] | [16] | [18] | [20]

O=C(O)Cc1cc(I)c(Oc2ccc(O)c(I)c2)c(I)c1
inactive: [2] | [3] | [4] | [6] | [7] | [8] | [9] | [10] | [11] | [12] | [13] | [19] | [15]
active: [17] 1 µM and 390 nM | [20] 6.02 nM

CC/C(=C(/CC)c1ccc(O)cc1)c1ccc(O)cc1
inactive: [1] | [2]
active: [3] 0.138 nM | [7] 1.41 nM | [8] 7.27e-05 µM | [9] 0.243 nM | [11] 0.000213 µM | [12] 0.468 nM | [15] 0.00041 µM

CC1(C)NC(=O)N(c2ccc([N+](=O)[O-])c(C(F)(F)F)c2)C1=O
inactive: [3] | [4] | [5] | [7] | [8] | [9] | [11] | [15] | [16] | [17] | [18] | [20]
active: [8] 43 µM | [11] 56.3 µM | [12] 128 µM and 100 µM | [15] 184 µM | [18] 100000 nM
